Test [1] has as its system Plasmodium falciparum Sir2 (PF13_0152, Sir2A). The test can be described thus: Plasmodium falciparum Sir2A binding compounds – biochemical, small-molecule microarray, 635 nm fluorescence, primary screen (AID 1098).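 Also: score merges spot fluorescence intensity with its signal-to-noise ratio.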 The settings on record: fluorescence 635 nm, higher = more signal.
Test [2] is described as follows: probe aDKK1 binding to arrayed compounds – biochemical, biotinylated probe, 635/667 nm fluorescence, primary screen (AID 1099).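 Also: score merges 667nm spot fluorescence with signal to noise across triplicate slides.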 As to conditions: small-molecule microarray, higher = more signal.
Test [3] is described as follows: probe aCHRDL2 binding to arrayed compounds – biochemical, biotinylated probe, 635/667 nm fluorescence, primary screen (AID 1100). As to conditions: small-molecule microarray, higher = more signal.
A short description of test [4]: change in splice reporter luminescence, either direction, cell-based, HEK293, spliceosome inhibition project, primary screen (AID 1101).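 Also: HEK293 cells carrying a splicing-competent luciferase reporter gene; test concentration not given here.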 As to conditions: HEK293 splicing luciferase reporter, 24 h, higher = more signal, called active from +8 up or from −8 down.
For test [5], the target named is Fibroblast growth factor 10 (Homo sapiens) (UniProt O15520). Kind of test: compounds binding fibroblast growth factor 10 – biochemical, small-molecule microarray, 635 nm fluorescence, primary screen (AID 1102). The settings on record: FGF10 binding, fluorescence 635 nm, higher = more signal.
Chain of Fibroblast growth factor 10 (Homo sapiens) (O15520 whole entry, looked up): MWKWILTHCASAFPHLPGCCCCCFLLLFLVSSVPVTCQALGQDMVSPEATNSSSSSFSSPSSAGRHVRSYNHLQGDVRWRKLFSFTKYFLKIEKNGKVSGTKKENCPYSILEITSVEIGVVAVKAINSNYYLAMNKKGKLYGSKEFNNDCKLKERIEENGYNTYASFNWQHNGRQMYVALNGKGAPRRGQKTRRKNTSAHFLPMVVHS
The subject of test [6] is glycogen synthase kinase-3 (GSK3A per assay name; protocol says GSK3B). The test can be described thus: compounds binding glycogen synthase kinase-3 – biochemical, small-molecule microarray, 635 nm fluorescence, GSK3A, primary screen (AID 1103). Also: the record names both GSK3A and GSK3B. The settings on record: fluorescence 635 nm, higher = more signal.
For test [7], the target named is Epidermal growth factor receptor (Homo sapiens) (UniProt P00533). The test can be described thus: compounds binding epidermal growth factor receptor – biochemical, small-molecule microarray, 635 nm fluorescence, primary screen (AID 1104).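 Also: score merges 667 nm emission intensity with spot signal to noise over triplicate slides.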 The settings on record: EGFR binding, higher = more signal.
Chain of Epidermal growth factor receptor (Homo sapiens) (P00533 whole entry, looked up): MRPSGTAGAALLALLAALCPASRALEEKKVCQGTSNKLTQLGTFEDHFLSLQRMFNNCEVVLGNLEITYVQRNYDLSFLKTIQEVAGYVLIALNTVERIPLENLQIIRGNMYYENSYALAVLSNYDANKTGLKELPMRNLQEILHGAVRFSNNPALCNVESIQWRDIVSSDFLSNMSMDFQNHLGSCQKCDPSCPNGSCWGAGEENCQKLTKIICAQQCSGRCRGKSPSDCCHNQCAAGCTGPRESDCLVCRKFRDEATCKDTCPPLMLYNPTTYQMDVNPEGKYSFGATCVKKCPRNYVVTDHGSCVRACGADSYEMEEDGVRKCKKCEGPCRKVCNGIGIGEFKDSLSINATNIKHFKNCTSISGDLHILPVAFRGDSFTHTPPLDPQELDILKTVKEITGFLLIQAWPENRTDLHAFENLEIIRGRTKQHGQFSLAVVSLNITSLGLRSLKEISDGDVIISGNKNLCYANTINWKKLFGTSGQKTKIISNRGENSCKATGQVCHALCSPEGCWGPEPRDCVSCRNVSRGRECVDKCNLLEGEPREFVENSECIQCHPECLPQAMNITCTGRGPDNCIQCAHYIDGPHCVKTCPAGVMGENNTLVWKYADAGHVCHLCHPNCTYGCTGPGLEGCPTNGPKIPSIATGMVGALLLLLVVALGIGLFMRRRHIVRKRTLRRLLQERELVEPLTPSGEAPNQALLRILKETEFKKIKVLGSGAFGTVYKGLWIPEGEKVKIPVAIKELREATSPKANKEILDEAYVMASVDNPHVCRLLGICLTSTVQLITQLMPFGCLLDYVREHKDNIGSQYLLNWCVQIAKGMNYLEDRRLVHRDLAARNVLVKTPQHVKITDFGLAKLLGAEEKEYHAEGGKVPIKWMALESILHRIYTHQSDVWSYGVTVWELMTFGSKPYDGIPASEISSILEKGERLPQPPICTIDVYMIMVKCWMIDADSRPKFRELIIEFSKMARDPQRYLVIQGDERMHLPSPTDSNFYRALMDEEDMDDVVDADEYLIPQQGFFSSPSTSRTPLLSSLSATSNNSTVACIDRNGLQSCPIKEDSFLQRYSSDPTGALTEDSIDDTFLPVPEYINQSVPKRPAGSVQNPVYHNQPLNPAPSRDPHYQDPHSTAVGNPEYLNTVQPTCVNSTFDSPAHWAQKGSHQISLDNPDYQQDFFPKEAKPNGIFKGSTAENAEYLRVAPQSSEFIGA
For test [8], the target named is Follistatin-related protein 3 (Homo sapiens) (UniProt O95633). Kind of test: compounds binding follistatin-related protein 3 – biochemical, small-molecule microarray, 635 nm fluorescence, primary screen (AID 1105).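 Also: score merges emission near 667 nm and signal to noise per printed spot across three slides.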 The settings on record: FSTL3 binding, higher = more signal.
Chain of Follistatin-related protein 3 (Homo sapiens) (O95633 whole entry, looked up): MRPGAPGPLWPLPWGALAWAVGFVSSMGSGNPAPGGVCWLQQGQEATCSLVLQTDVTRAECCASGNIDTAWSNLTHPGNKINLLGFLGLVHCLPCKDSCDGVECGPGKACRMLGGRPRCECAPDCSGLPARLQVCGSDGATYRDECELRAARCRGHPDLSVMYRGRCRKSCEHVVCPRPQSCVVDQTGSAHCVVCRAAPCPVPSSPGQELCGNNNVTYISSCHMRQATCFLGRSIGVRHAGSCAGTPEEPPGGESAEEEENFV
For test [9], the target named is Dickkopf-related protein 1 (Homo sapiens) (UniProt O94907). The test can be described thus: small molecules binding DKK1 protein – biochemical, small-molecule microarray, 635 nm fluorescence scan, primary screen (AID 1106).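 Also: score merges emission near 667 nm with signal to noise over three replicate slides.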 As to conditions: higher = more signal.
Chain of Dickkopf-related protein 1 (Homo sapiens) (O94907 whole entry, looked up): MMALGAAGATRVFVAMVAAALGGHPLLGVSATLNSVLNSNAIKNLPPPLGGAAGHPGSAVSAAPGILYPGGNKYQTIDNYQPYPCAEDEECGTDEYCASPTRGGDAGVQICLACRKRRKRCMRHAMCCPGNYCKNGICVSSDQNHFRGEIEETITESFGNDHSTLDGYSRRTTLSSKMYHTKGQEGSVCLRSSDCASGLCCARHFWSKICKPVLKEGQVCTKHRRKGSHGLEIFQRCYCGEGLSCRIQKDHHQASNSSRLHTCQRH
For test [10], the system named is Inhibin beta A chain (activin A). Kind of test: small molecules binding activin A – biochemical, small-molecule microarray, 635 nm fluorescence scan, primary screen (AID 1107).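 Also: mouse activin A protein probed at 4.33 µg/mL on printed slides; score merges bound-protein fluorescence near 667 nm with spot signal-to-noise.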 The settings on record: INHBA, higher = more signal.
The subject of test [11] is Human papillomavirus type 1a protein E7 (residues 44-93). Kind of test: small molecules binding HPV E7 44-93 – biochemical, small-molecule microarray, residues 44-93, 635 nm fluorescence, primary screen (AID 1108).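 Also: E7 fragment applied at 1 µg/mL in TBST for 1 h at 4 C; score combines spot fluorescence with its signal to noise ratio.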 The settings on record: fluorescence 635 nm, higher = more signal.
Test [12] is described as follows: hepatitis C replication reporter changes, two-sided – Huh7 cells, luciferase reporter, HCV replication inhibitor project, primary screen (AID 1109).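 Also: huh7 hepatoma cells harbouring a luciferase neomycin HCV replicon reporter; luciferase luminescence as measure of HCV replicon replication; test concentration not given here.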 The settings on record: Huh7 HCV replicon luciferase reporter, 48 h; higher = more signal.
The target in test [13] is Left-right determination factor 2 (Homo sapiens) (UniProt O00292). The test can be described thus: small molecules binding LEFTY2 protein – biochemical, small-molecule microarray, 635 nm fluorescence scan, primary screen (AID 1110). As to conditions: higher = more signal.
Chain of Left-right determination factor 2 (Homo sapiens) (O00292 whole entry, looked up): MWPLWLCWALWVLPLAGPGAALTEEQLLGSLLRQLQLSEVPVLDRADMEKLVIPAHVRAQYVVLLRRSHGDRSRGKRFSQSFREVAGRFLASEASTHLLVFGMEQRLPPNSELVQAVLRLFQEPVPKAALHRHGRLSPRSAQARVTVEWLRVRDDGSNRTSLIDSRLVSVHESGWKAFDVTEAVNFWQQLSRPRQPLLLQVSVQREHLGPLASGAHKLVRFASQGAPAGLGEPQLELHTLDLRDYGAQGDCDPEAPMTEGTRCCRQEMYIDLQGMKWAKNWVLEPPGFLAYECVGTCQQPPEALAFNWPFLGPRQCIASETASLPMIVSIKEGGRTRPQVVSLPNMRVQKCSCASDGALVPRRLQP
For test [14], the target named is Calmodulin-1 (Homo sapiens) (UniProt P0DP23). The test can be described thus: small molecules binding calmodulin-1 with EGTA – biochemical, small-molecule microarray, Cy5-labelled CALM1, profiling panel (AID 1111).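 Also: labelled calmodulin applied in Tris saline Tween buffer holding calcium plus EGTA and DTT.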 The settings on record: Cy5-CALM1 binding fluorescence, higher = more signal.
Test [15] shares this target. Kind of test: small molecules binding Ca-loaded calmodulin-1 – biochemical, small-molecule microarray, Cy5-labelled CALM1, plus calcium, artefact control for SMM control-protein annotation, profiling panel (AID 1112).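 Also: score merges spot fluorescence with signal to noise from triplicate slides.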 As to conditions: Cy5-CALM1 binding fluorescence, higher = more signal.
Test [16] is described as follows: probe aWnt5a binding to arrayed compounds – biochemical, biotinylated probe, 635/667 nm fluorescence, primary screen (AID 1113).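 Also: score merges 667 nm fluorescence intensity with signal-to-noise per printed feature.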 As to conditions: small-molecule microarray, higher = more signal.
Test [17] can be described thus: probe aShh binding to arrayed compounds – biochemical, biotinylated probe, 635/667 nm fluorescence, primary screen (AID 1114).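 Also: probe is biotin-labelled aShh protein from a stem cell growth factor screen; measures binding of labelled protein to compounds printed on the slide; score merges feature fluorescence at 667 nm with signal-to-noise.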 As to conditions: small-molecule microarray, higher = more signal.
Test [18] is described as follows: probe aNog binding to arrayed compounds – biochemical, biotinylated probe, 635/667 nm fluorescence, primary screen (AID 1115).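 Also: probe is biotinylated aNog protein used at 0.15 µg/mL for 1 h at 4 C; z-score combines 667 nm fluorescence of each spot with its signal to noise.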 As to conditions: small-molecule microarray, higher = more signal.
Test [19] deals with Torsin-1A-interacting protein 1 (Homo sapiens) (UniProt Q5JTV8). The test can be described thus: compound microarray binding of lysate hLAP1 – cell lysate, small-molecule microarray, COS7 lysate, 635/667 nm fluorescence, primary screen (AID 1116). The settings on record: 635 nm fluorescence, higher = more signal.
Chain of Torsin-1A-interacting protein 1 (Homo sapiens) (Q5JTV8 whole entry, looked up): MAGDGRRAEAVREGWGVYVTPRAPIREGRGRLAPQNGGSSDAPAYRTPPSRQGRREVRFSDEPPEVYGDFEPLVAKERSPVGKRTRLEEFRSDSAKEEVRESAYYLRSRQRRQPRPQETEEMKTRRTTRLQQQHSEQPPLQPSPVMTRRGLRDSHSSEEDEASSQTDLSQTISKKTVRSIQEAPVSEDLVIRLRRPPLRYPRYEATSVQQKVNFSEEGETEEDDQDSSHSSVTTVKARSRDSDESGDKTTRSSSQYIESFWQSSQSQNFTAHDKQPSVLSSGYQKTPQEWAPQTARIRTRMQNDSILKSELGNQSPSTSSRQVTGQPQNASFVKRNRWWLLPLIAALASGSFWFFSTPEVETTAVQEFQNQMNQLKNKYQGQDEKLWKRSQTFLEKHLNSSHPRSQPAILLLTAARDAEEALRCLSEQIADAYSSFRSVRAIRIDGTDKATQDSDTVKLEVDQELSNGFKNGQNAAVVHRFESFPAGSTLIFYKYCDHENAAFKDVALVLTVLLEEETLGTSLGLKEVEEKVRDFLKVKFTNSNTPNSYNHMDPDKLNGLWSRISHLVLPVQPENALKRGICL
Test [20] has as its target Alpha-bungarotoxin (Bungarus multicinctus) (UniProt P60615). Kind of test: compounds binding labelled alpha-BTX control protein – biochemical, small-molecule microarray, Alexa647 label, 635/667 nm fluorescence, artefact control for SMM control protein annotation, profiling panel (AID 1117). As to conditions: alpha-BTX-A647 binding fluorescence, higher = more signal.

Active and inactive are the calls of the source.

Chain of Alpha-bungarotoxin (Bungarus multicinctus) (P60615 whole entry, looked up): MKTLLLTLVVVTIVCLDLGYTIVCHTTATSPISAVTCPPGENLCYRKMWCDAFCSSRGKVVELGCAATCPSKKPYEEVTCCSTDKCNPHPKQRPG

`C=CCOC(=O)[C@H]1[C@@H]2C(=O)O[C@@H](c3ccccc3)[C@@H](c3ccccc3)N2[C@@H](c2ccc(OCCOC(=O)[C@@H]3C[C@@H]4C(=O)NCC(=O)N4[C@@H]3c3ccc(O)cc3)cc2)[C@]12C(=O)Nc1ccc(I)cc12`: the composite z-score in [1] was 1.49; in test [2], -0.106; in test [3] it was 0.0065; in test [5], 1.2; in test [6], 1.3; in [7], 1.14. The composite z-score in test [8] came to 1.34; in test [9], 0.873; in [10], 0.141; in test [11] it was 1.37; in test [13], 1.04; in test [14], 1.56. The composite z-score is 0.341 in test [15]; -0.0519 in test [16]; 0.131 in test [17]; -0.412 in test [18]; 1.14 in test [19]; 1.52 in test [20]. Also, the z-score is -0.0179 (inactive) in test [4] and -1.59 in test [12].
As for `O=C(NCC(O)CO)[C@]1(CCS(=O)(=O)c2ccccc2)N=C(c2ccc(OCCCO)cc2)O[C@@H]1c1ccccc1` (stereo not given in full), the composite z-score in [1] was 1.11; in [2], 1.28; in test [3] it was 1.34; in test [5], 0.305; in [6] it was 0.516; in test [7], -0.498. The composite z-score was -0.365 in test [8]; -0.868 in [9]; 0.529 in test [10]; 0.556 in [11]; -0.805 in [13]; 1.99 in test [14]. Besides, the composite z-score in test [15] is 1.48; in [16], -0.0846; in test [17], 0.0756; in [18] it was 1.12; in [19], 2.69; in [20] it was 2.41. Further, the results for the z-score in test [4] and in [12] were 0.833 (inactive) and -0.326, respectively.
Regarding `[N-]=[N+]=NCc1ccccc1C[C@]1(C(=O)N2CCOCC2)N=C(c2ccc(OCCCO)cc2)O[C@H]1c1ccccc1`, the composite z-score was 0.947 in [1]; 0.102 in test [2]; 0.904 in test [3]; 1.39 in test [5]; 0.551 in [6]; -0.458 in [7]. Further, the composite z-score is 0.223 in test [8]; -0.774 in [9]; 0.275 in test [10]; 1.25 in [11]; -0.712 in [13]; 1.4 in test [14]. In addition, the composite z-score in [15] is 0.886; in test [16], -0.0203; in test [17], 0.207; in test [18], -0.376; in test [19], 0.68; in test [20], 1.02. The figures for the z-score in test [4] and in test [12] were -1.18 (inactive) and -3.07, respectively.
With `CCOC(=O)C[C@H]1[C@H](OC(=O)c2ccccc2-c2ccccc2)[C@@H](NC(=O)c2ccc(-c3ccccc3)cc2)c2cc(OCCCO)ccc2N1C(=O)c1ccccc1`, the composite z-score was 0.154 in test [1]; 0.319 in test [2]; -0.181 in [3]; 0.888 in test [5]; 0.425 in [6]; 0.31 in [7]. Further, the composite z-score is 0.645 in [8]; 0.531 in test [9]; -0.0094 in [10]; 1.26 in test [11]; 0.572 in test [13]; 0.455 in test [14]. The composite z-score was -0.361 in [15]; -0.16 in test [16]; -0.282 in test [17]; 0.0273 in test [18]; 0.539 in [19]; 0.57 in test [20]. Also, the values for the z-score in [4] and in test [12] were 0.119 (inactive) and -1.81, respectively.
For `C=C[C@H](OC)[C@@H](OC(=O)Nc1ccc(SC)cc1)c1ccc(OCCO)cc1`, the composite z-score in test [1] was 1.08; in test [2], 0.242; in test [3], 0.796; in [5] it was 0.141; in test [6] it was 0.0735; in test [7] it was -0.196. Also, the composite z-score was -0.275 in test [8]; 0.155 in [9]; -0.176 in [10]; 1.03 in [11]; 0.105 in test [13]; 0.0629 in test [14]. Further, the composite z-score was 0.362 in test [15]; 0.0433 in test [16]; -0.0035 in [17]; 0.375 in [18]; 1.35 in test [19]; 1.62 in [20]. Moreover, the z-score was -1.96 (inactive) in [4] and 2.8 in [12].

The record behind these values is PubChem BioAssay.
